Results as given in PubChem BioAssay (NCI).
Compounds without any hit were thinned out: in the full panel of roughly 83,000, 20% have a hit.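 Treatment: one concentration, 48 hours, 96-well format. Scoring: percent growth, with anything below 10 considered active.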 Activity calls are given as the source filed them.

system: HCC-2998 colon; assay: NCI-60 one-dose screen, 48 h (100 = growth as untreated, 0 = no growth, -100 = all killed); conditions: 10 µM unless noted

Row | Structure (SMILES) | growth
1 | COc1ccc2nc3cc(Cl)ccc3c(N3CCN(c4ccnc(N5CCN(C)CC5)n4)CC3)c2c1 | 8.43% (active)
2 | Cc1cccc(NC(=O)c2sc3nc4c(cc3c2N)C(=O)CCC4)c1 | 33.7% (inactive)
3 | C=C1CCC2C3(C)COC(c4cccc(Cl)c4)OC3CCC2(C)C1/C=C/C1=CCOC1=O (stereo not given) | 39.9% (inactive)
4 | COC(=O)[C@H](C(C)C)n1c(=O)c2cc(OC)c(OC)cc2c2cnc3[nH]ccc3c21 | 62% (inactive)
5 | O=C(/C=C/c1cc2ccccc2[nH]c1=O)/C=C/c1cc2ccccc2[nH]c1=O | -88.9% (active)
6 | CC1=C(NCCN2CCCC2)C(=O)c2c(OCc3cccc(Cl)c3)cccc2C1=O | 84.4% (inactive)
7 | Cn1c2ccccc2c2c3c(c4c5ccccc5[nH]c4c21)C(=O)N(N)C3=O | 74.4% (inactive)
8 | C/C=C/C(N)=O | 109% (inactive)
9 | CN1CCN(Cc2ccc(NC(=O)c3[nH]ncc3Nc3ncnc4c3CCC4)cc2)CC1 | 13.1% (inactive)
10 | COc1cc(OC)c(/C=C/c2cc[n+](C)c3ccccc23)c(OC)c1 | 10% (inactive)
11 | Clc1cccc(Nc2nc(Nc3cnc4ccccc4c3)c3[nH]cnc3n2)c1 | 100% (inactive)
12 | Oc1ccccc1/C=N/Nc1ccc2ccccc2n1 | 68.6% (inactive)
13 | COc1ccc(/C=C2\N=C3Sc4cc(Cl)ccc4C(=O)N3C2=O)cc1 | 118% (inactive)
14 | Cc1cc(N/N=C/c2nc(-c3ccc(Cl)cc3)oc2C)c2cc(Cl)ccc2n1 | 103% (inactive)
15 | NS(=O)(=O)c1ccc(Nc2nc3n[nH]c(Nc4ccccc4)c3c(=O)[nH]2)cc1 | 112% (inactive)
